Source: the supplement of paper PMC11732987, “Enantioselective OTUD7B fragment discovery through chemoproteomics screening and high-throughput optimisation” (Communications Chemistry, 2025)

Assays:
Assay in all cases: log2 ratio of Biotin-Ahx-Ub-VS probe labelling (fragment/DMSO); higher = less target engagement (more negative = stronger competition), active = hit call of the paper (q ≤ 0.05, log2 ratio ≤ -1)
Conditions in all cases: compound concentration: 200 uM; treatment time: 3 h
USP34 = USP34 (UniProt Q70CQ2)
USP34, sequence (Q70CQ2 whole entry, the tested form may be a part): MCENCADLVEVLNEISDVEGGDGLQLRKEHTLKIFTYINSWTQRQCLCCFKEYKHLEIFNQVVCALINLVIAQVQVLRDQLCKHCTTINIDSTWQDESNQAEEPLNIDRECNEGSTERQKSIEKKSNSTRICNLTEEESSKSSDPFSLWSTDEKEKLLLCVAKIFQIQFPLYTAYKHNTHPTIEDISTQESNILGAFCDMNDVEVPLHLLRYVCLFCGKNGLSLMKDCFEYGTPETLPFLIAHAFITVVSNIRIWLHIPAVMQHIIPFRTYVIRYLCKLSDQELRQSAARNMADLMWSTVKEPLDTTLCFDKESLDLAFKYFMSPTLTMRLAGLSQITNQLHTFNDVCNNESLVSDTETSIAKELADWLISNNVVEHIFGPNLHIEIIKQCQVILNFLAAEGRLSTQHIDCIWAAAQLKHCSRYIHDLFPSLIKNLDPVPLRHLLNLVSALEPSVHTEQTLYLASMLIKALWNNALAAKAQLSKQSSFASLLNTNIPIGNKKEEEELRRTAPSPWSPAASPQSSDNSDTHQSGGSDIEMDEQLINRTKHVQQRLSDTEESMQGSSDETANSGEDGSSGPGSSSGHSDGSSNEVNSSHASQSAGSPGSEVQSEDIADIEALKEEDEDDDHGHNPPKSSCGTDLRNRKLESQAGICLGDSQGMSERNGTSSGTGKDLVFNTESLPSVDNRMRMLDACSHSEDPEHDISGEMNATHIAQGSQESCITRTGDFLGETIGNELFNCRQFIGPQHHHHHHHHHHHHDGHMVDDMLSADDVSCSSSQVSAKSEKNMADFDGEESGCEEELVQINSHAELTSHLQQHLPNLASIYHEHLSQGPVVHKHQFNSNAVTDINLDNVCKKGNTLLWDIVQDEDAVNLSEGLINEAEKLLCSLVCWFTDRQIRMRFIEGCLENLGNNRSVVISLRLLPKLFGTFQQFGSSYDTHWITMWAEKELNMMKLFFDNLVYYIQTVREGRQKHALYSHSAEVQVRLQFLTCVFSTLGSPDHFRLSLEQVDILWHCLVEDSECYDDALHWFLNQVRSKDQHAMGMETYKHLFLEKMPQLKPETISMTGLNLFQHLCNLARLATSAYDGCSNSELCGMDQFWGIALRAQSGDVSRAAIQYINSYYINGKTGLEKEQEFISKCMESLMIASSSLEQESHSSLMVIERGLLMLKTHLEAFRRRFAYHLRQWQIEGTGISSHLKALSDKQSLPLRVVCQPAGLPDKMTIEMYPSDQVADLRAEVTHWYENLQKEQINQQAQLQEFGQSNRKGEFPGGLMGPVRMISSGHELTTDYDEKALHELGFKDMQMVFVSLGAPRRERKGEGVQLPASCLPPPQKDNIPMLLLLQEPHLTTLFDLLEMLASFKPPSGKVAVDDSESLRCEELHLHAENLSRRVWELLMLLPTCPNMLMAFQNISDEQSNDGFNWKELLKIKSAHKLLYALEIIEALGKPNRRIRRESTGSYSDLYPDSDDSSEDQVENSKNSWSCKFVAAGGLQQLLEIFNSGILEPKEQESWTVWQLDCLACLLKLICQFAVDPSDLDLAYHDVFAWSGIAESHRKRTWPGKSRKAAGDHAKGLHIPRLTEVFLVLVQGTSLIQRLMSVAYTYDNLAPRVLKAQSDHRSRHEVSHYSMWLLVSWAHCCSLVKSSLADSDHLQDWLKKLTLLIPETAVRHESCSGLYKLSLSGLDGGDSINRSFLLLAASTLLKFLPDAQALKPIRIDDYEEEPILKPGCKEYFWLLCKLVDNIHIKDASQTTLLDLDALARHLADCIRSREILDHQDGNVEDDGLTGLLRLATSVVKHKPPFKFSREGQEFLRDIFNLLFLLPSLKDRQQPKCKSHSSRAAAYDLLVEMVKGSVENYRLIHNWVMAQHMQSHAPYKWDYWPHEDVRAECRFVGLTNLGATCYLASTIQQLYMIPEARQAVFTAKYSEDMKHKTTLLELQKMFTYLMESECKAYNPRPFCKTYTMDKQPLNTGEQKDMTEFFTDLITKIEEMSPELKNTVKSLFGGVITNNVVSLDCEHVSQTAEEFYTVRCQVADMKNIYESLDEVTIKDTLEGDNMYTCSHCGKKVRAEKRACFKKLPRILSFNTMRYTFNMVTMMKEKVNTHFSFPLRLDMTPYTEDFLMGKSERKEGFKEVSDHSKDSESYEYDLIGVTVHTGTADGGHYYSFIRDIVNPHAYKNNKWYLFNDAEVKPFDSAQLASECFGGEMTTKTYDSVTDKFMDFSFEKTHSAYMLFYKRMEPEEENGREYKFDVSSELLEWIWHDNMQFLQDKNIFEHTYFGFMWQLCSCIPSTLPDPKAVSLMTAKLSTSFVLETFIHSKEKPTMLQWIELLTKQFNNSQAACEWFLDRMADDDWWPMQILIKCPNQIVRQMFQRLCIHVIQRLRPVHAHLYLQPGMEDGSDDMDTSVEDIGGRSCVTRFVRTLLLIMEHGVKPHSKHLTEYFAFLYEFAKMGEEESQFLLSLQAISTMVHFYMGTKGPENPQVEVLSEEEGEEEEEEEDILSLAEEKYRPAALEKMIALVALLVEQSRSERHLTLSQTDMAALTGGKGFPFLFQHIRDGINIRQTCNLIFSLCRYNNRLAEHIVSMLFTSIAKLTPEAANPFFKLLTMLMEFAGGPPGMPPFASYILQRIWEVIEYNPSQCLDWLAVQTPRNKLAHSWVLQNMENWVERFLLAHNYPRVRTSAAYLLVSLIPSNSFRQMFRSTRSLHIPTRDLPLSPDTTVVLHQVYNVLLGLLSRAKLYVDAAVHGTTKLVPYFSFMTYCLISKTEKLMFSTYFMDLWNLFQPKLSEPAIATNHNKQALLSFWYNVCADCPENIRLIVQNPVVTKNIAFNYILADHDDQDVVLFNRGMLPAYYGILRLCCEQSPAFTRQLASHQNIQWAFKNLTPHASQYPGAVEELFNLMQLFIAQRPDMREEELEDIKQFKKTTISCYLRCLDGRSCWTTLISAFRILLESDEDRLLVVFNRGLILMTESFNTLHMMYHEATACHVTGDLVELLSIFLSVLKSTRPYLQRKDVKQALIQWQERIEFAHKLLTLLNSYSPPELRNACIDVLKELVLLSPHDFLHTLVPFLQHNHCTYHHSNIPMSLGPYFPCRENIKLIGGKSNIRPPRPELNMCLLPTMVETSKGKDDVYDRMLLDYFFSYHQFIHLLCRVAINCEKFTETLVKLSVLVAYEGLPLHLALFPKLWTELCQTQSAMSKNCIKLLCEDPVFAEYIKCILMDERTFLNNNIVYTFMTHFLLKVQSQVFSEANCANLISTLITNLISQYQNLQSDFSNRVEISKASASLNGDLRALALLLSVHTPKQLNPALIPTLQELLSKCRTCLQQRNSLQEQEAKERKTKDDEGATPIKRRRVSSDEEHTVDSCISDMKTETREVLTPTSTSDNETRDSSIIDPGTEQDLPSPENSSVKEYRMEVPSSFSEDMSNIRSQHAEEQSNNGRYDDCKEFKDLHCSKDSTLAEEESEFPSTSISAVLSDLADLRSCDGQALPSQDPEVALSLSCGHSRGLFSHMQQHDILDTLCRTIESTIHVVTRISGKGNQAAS
Method in brief: (§1)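 Triplicate samples of HEK293T lysate, 495 µg each, received fragment at 200 µM or vehicle for 3 h, followed by Biotin-Ahx-Ub-VS (0.5 µM final) for 1 h. After NeutrAvidin enrichment of labelled DUBs and LysC/trypsin digestion, peptides were run by diaPASEF LC-MS/MS. The values are average log2 fragment/vehicle ratios from global-median-normalised Spectronaut label-free quantities, tested by unpaired t-test on proteins having ≥2 unique peptides.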

USP36 = biological target: T1, USP36 (UniProt Q9P275)
T1 sequence (whole entry): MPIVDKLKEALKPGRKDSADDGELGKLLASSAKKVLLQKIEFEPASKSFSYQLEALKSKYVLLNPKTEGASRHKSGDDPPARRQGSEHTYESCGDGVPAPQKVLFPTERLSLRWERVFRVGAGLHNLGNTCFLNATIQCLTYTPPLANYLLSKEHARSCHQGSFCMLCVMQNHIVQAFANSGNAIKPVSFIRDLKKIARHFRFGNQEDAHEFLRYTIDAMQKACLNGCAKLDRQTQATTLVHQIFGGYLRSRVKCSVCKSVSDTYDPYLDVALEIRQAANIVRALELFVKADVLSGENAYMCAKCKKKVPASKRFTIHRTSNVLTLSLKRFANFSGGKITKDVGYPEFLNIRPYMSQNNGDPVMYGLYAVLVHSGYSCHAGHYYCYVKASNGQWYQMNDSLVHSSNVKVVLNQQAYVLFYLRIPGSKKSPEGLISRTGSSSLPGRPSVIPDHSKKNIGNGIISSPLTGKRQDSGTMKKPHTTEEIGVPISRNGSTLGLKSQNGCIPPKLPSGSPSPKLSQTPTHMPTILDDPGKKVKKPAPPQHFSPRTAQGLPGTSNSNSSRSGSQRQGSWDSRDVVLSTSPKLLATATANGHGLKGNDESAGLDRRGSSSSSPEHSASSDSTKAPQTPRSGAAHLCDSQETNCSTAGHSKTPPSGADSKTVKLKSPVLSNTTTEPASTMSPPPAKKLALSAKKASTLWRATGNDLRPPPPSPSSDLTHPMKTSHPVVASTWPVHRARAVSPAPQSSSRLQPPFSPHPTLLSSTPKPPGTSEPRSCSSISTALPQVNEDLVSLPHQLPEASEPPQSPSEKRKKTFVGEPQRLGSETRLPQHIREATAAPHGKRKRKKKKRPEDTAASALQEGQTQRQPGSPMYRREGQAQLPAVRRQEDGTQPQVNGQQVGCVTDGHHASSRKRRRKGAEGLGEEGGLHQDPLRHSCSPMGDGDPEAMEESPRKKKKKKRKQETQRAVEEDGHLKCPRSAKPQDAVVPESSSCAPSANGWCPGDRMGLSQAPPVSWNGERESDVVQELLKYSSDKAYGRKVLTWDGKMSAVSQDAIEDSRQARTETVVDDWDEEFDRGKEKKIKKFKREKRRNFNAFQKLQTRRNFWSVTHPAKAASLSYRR
Method in brief: as §1

USP38 = biological target: T2, USP38 (UniProt Q8NB14)
T2 sequence (whole entry): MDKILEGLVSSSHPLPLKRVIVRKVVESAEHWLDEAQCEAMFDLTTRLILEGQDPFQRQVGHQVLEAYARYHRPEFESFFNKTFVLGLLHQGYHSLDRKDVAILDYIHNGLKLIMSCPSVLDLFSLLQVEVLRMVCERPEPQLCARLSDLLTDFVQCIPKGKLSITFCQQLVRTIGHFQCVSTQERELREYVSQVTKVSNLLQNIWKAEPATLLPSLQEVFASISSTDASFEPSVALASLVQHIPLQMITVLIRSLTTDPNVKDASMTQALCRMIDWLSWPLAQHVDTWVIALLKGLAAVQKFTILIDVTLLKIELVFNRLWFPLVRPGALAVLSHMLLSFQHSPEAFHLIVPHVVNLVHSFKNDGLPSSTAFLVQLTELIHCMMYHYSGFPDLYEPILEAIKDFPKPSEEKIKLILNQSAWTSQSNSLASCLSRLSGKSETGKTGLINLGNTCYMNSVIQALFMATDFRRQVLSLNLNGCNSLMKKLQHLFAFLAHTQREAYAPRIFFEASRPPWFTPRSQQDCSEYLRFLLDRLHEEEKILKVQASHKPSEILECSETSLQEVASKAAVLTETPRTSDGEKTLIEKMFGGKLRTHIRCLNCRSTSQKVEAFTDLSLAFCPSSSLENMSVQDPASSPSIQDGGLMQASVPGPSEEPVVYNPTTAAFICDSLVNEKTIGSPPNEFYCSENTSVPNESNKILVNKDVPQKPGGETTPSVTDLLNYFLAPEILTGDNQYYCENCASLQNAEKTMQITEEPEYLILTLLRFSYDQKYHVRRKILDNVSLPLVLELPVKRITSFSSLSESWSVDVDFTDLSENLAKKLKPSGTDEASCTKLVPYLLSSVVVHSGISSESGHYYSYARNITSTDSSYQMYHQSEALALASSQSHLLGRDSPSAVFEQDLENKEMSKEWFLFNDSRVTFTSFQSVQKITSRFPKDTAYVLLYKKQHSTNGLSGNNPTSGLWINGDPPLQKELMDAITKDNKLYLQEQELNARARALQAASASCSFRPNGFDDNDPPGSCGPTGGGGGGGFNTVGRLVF
Method in brief: as §1

USP39 = biological target: T3, USP39 (UniProt Q53GS9)
T3 sequence (whole entry): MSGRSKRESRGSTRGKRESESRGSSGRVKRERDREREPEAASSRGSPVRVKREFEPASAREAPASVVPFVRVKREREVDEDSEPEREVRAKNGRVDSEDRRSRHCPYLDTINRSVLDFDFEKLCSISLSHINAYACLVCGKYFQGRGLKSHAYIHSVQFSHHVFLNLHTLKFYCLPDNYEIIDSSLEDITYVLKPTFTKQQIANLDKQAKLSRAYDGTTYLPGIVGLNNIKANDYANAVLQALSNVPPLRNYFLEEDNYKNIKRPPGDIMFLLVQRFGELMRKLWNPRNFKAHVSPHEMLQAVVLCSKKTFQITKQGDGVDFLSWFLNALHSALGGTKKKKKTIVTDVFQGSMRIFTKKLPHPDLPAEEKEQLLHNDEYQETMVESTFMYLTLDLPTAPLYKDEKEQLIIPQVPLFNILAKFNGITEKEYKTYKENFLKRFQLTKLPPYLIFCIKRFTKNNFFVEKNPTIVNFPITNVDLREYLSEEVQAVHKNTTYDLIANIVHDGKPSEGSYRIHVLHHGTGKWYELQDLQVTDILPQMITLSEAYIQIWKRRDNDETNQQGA
Method in brief: as §1

USP4 = biological target: T4, USP4 (UniProt Q13107)
T4 sequence (whole entry): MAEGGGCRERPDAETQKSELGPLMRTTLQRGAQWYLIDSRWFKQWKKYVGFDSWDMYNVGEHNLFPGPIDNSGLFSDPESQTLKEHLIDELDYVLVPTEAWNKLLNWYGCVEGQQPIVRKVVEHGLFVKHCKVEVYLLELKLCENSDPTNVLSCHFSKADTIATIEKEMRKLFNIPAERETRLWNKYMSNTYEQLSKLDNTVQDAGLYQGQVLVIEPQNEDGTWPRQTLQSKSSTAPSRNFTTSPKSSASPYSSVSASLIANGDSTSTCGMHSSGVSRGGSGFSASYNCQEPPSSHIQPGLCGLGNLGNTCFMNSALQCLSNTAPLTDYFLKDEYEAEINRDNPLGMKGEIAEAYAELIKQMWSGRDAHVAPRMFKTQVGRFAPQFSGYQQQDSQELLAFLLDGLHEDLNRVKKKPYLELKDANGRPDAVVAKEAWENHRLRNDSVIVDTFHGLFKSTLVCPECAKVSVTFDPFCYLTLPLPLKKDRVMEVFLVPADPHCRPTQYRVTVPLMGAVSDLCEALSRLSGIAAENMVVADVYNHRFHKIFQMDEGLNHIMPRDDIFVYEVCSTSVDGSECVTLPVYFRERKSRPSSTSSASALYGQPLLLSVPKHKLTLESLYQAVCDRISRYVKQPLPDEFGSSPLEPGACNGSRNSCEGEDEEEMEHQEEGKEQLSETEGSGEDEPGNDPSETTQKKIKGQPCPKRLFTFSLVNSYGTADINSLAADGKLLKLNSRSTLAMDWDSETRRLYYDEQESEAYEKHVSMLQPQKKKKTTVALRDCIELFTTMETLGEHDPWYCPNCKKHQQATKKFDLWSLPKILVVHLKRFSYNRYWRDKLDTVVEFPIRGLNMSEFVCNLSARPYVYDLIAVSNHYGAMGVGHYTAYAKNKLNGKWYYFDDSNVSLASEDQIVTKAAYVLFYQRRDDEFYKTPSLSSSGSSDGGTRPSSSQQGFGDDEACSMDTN
Method in brief: as §1

Measured: log2 ratio of Biotin-Ahx-Ub-VS probe labelling

Cl.O=C(CCl)N1CCc2ncncc2C1
inactive: USP34 -0.136 | USP36 0.0811 | USP38 -0.0489 | USP39 0.321 | USP4 -0.201
